S2 tox = Viability Counterscreen for Primary qHTS for Inhibitors of ATXN expression; Potency, µM (titrated, usually from 56.7 µM), hits mostly cytotoxic; 400,000 compounds, 0.49% hits; S2 cells (HEK-293 line with an ATXN2-luciferase reporter) viability, CellTiter-Fluor protease fluorescence, 24 h; further: potency means the concentration at half of the fitted maximal effect; nearly all actives have a fitted effect of over 40% in size
A549 tox = Nrf2 qHTS screen for inhibitors: counterscreen for cytotoxicity; A549 ARE-Fluc cells, CellTiter-Fluor viability, 18-24 h; Potency, µM (titrated, usually from 46 µM), for the others: top-dose activity change, negative = cytotoxicity, most hits filed as inhibitors; 390,000 compounds, 0.16% hits; AID 504648, 2011; further: potency means the concentration at half of the fitted maximal effect; on the % scale 0 is the no-effect control and ±100 the full control effect
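A549 ARE_Fluc cells in 5% FBS OPTI-MEM were exposed to compounds in concentration-response for 18-24 h at 37 deg C. Viability was read by CellTiter-Fluor fluorescence (Ex 405/Em 525) after 30 min, before the luciferase read.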
Nrf2 block = Nrf2 qHTS screen for inhibitors. A549 ARE-Fluc reporter, luciferase luminescence, 18-24 h. Potency, µM (highest dose often 46 µM), inactives show at the highest dose activity change, negative = inhibition, most hits filed as inhibitors. 360,000 compounds, 2.1% hits. AID 504444, 2011; further: potency means the concentration at half of the fitted maximal effect; on the % scale 0 is the no-effect control and ±100 the full control effect; nearly all actives have a fitted effect of over 60% in size
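A549 ARE_Fluc cells (5000/well, 5% FBS OPTI-MEM) pre-incubated 2 h, then treated with compounds 18-24 h at 37C/5% CO2 in concentration-response. CellTiter-Fluor viability read first; BugLite luciferase luminescence after 15 min at room temperature gives Nrf2 activity.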
ATXN2 expr inh = Primary qHTS for Inhibitors of ATXN expression | AID 1745845, 2022 | Potency, µM (top dose mostly 57 µM), for the others: top-dose activity change, negative = inhibition, usual class: inhibitors | 360,000 compounds, 0.72% hits | HEK-293 ATXN2-luciferase reporter, luminescence, 24 h; further: potency means the concentration at half of the fitted maximal effect; on the % scale 0 is the no-effect control and ±100 the full control effect; nearly all actives have a fitted effect of over 55% in size
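ATXN2-luciferase reporter cells (luciferase flanked by upstream and downstream ATXN2 gene portions) were treated 24 h at 37 °C with compounds at up to 57 uM. SteadyGlo luminescence gave expression; GF-AFC fluorescence gave viability.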
Nrf2 ARE act = qHTS of Nrf2 Activators. 410,000 compounds, 0.31% hits. AREc32 ARE-luciferase reporter (MCF7-derived line), luminescence, 24 h. Potency, µM (top dose mostly 46.1 µM), for inactives: at the top dose activation, hits mostly activators. AID 624171, 2012; further: potency means the concentration at half of the fitted maximal effect; % of control where 0% means no effect; nearly all actives have a fitted effect of over 65% in size
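Quantitative high-throughput format: AREc32 reporter cells, 1000 per well, received compound by pin transfer and were incubated 24 hr at 37 deg C, 5% CO2, before Steady-Glo luminescence detection.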
SK-N-SH 3D tox = qHTS of pediatric cancer cell lines to identify multiple opportunities for drug repurposing: Orthogonal 3D viability screen for SK-N-SH cells; shares compounds with ATXN2 expr inh; SK-N-SH 3D spheroid viability, PI/Hoechst imaging, 72 h; Potency, µM (top dose mostly 30.7 µM), usual class: inhibitors; 65 compounds, 70% hits; AID 1347135, 2019
SJGBM2 3D viab = qHTS of pediatric cancer cell lines to identify multiple opportunities for drug repurposing: Orthogonal 3D viability screen for SJ-GBM2 cells | AID 1347136, 2019 | 65 compounds, 80% hits | shares compounds with ATXN2 expr inh | SJ-GBM2 3D spheroid viability, PI/Hoechst imaging, 72 h | Potency, µM (series often up to 30.7 µM), actives largely listed as inhibitors
Daoy spheroid = qHTS of pediatric cancer cell lines to identify multiple opportunities for drug repurposing: Orthogonal 3D viability screen for Daoy cells; shares compounds with ATXN2 expr inh; Daoy 3D spheroid viability, PI/Hoechst imaging, 72 h; Potency, µM (series often up to 30.7 µM), most hits filed as inhibitors; 65 compounds, 50% hits; AID 1347137, 2019
TC32 3D caspase = qHTS of pediatric cancer cell lines to identify multiple opportunities for drug repurposing: Orthogonal 3D caspase screen for TC32 cells. shares compounds with ATXN2 expr inh. TC32 3D spheroids, caspase-3/7 fluorescence imaging, 24 h. Potency, µM (titrated, usually from 30.7 µM), usual class: inhibitors. 65 compounds, 30% hits. AID 1347138, 2019
TC32 spheroid = qHTS of pediatric cancer cell lines to identify multiple opportunities for drug repurposing: Orthogonal 3D viability screen for TC32 cells. 65 compounds, 60% hits. shares compounds with ATXN2 expr inh. Potency, µM (doses to about 30.7 µM), actives largely listed as inhibitors. AID 1347139, 2019. TC32 3D spheroid viability, PI/Hoechst imaging, 72 h
MG63 3D tox = qHTS of pediatric cancer cell lines to identify multiple opportunities for drug repurposing: Orthogonal 3D viability screen for MG 63 (6-TG R) cells. shares compounds with ATXN2 expr inh. MG-63 (6-TG R) 3D spheroid viability, PI/Hoechst imaging, 72 h. Potency, µM (top dose mostly 30.7 µM), most hits filed as inhibitors. 65 compounds, 50% hits. AID 1347140, 2019
RD 3D tox = qHTS of pediatric cancer cell lines to identify multiple opportunities for drug repurposing: Orthogonal 3D viability screen for RD cells | shares compounds with ATXN2 expr inh | RD rhabdomyosarcoma 3D spheroid viability, PI/Hoechst imaging, 72 h | Potency, µM (series often up to 30.7 µM), most hits filed as inhibitors | 65 compounds, 50% hits
Numbers without * were called inactive; i = inactive; ? = inconclusive; nt = no result shown. Only some compounds are listed: those with a hit (about 2.9% of all), similar ones and a draw of the others. The call rests on the fitted dose curve; in most records, active means well fitted curve in the direction sought with a large enough effect; inconclusive means small, poorly fitted or top-dose-only effect, or another doubt; inactive means no such curve, though single readings can be large; an effect the other way counts as inactive or inconclusive.

SMILES | S2 tox | A549 tox | Nrf2 block | ATXN2 expr inh | Nrf2 ARE act | SK-N-SH 3D tox | SJGBM2 3D viab | Daoy spheroid | TC32 3D caspase | TC32 spheroid | MG63 3D tox | RD 3D tox
CCOc1cc(N2CCC(O)CC2)ccc1Nc1ncc2c(n1)N(C)c1ccccc1C(=O)N2C | nt | nt | nt | 64% | nt | ? | i | i | i | i | i | ?
COc1cc(C(C)=O)ccc1OCCCN1CCC(c2noc3cc(F)ccc23)CC1 | i | nt | nt | 7% | nt | ? | 4.1µM* | 16µM* | i | i | 13µM* | 14µM*
COc1cc(CN2CCCC(n3cc(C(=O)N4CCCC4)nn3)C2)cc(OC)c1 (stereo unspecified) | i | nt | nt | nt | nt | nt | nt | nt | nt | nt | nt | nt
Cc1ccc2c(c1)cc(CN(C)Cc1nc(C)cs1)c(=O)n2C | i | nt | nt | nt | nt | nt | nt | nt | nt | nt | nt | nt
Cc1ccc(-c2ncn(-c3ccc(Nc4nccc(-c5cccc(N6CCOCC6)c5)n4)cc3)n2)cn1 | nt | nt | nt | 4.9µM* | nt | 0.91µM* | 1.6µM* | nt | i | i | i | ?
O=C(Nc1ccccc1C(=O)N/N=C/c1ccco1)c1ccc(Cl)cc1 | i | 19% | 2% | nt | ? | nt | nt | nt | nt | nt | nt | nt
Cc1cccnc1-c1cccc2c1OC(CNC(=O)/C=C/c1cccs1)C2 (stereo unspecified) | i | nt | nt | nt | nt | nt | nt | nt | nt | nt | nt | nt

High-throughput results as filed in PubChem BioAssay.
